Screens as filed in PubChem.
PLK1 PBD block: PLK1 (human) polo-box domain binding inhibition | P53350 | Plk1 PBD binding of FITC phosphopeptide, fluorescence polarization | Potency, µM, usual class: inhibitors | 2.8% of 360,000 active | AID 720504; note: series mostly up to about 57 µM; nearly all actives have a fitted effect of over 65% in size
G9a block: inhibitors of human histone lysine methyltransferase G9a; Q96KQ7; Potency, µM (doses to about 102 µM), most hits filed as inhibitors; 8.8% of 350,000 active; G9a H3K9 monomethylation, AlphaScreen, 2 h; AID 504332; note: nearly all actives have a fitted effect of over 75% in size
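Methyltransferase reactions run at room temperature for 2 h (20 nM enzyme, 500 nM biotin-H3K9 peptide, 20 uM SAM) after a 15 min compound preincubation; product detected by AlphaScreen beads and anti-H3K9me1 antibody.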
VDR inh: blocks the human vitamin D receptor. VDR-SRC2-3 peptide fluorescence polarization, 2 h. Potency, µM, most hits filed as inhibitors. 0.93% of 400,000 active. AID 504847
Target sequence (P11473 whole entry, looked up): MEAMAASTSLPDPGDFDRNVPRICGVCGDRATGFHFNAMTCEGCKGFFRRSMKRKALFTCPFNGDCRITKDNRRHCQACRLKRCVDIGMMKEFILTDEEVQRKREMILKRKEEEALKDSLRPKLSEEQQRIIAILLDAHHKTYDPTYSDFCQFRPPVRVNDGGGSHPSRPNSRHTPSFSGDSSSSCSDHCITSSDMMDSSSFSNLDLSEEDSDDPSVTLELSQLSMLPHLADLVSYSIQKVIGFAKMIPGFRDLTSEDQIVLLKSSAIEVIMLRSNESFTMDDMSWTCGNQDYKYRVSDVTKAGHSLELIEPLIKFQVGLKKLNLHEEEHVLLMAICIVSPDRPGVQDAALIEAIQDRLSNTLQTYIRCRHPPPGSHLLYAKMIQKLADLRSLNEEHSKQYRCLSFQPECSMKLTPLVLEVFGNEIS
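Signal is fluorescence polarization, reporting how far test compounds block the interaction of VDR with the SRC2-3 coregulator peptide after a 2 h room-temperature incubation.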
Mm-Cpn inhibitor: inhibitors of Methanococcus maripaludis chaperonin TRiC (MmCpn); purified Mm-Cpn ATPase, ADP Transcreener TR-FRET; Potency, µM (highest dose often 76.9 µM), most hits filed as inhibitors; 0.031% of 330,000 active; note: nearly all actives have a fitted effect of over 80% in size
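ATP (10 uM final) was added to archaeal chaperonin (25 nM final) after 10 min exposure to test compound at 37°C; after 30 min further incubation, ADP was detected by competitive TR-FRET.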
Sfp PPTase inh: Sfp phosphopantetheinyl transferase inhibition; AID 1490; 3.5% of 310,000 active; Biochemical Sfp PPTase activity, qHTS; Potency, µM, usual class: inhibitors;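 note: the enzyme is Sfp with the accession as filed and its product quenches rhodamine fluorescence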
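Fluorescence-quenching assay: 15 nM Sfp-PPTase preincubated 15 min at room temperature with compound, then 5 uM rhodamine-CoA and 12.5 uM BHQ-2-labelled YbbR peptide added. Fluorescence (ex 525/em 598 nm) read at start and after 30 min; difference gives rate.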
CCT chaperon mod: changes cytosolic chaperonin activity; purified chaperonin ATPase assay, HTRF ADP detection, 30 min; activity change, % (concentration not given with the values), hits read low; 0.3% of 360,000 active; AID 651819; in the data active = activity change below about -30%
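First, chaperonin was dispensed at 40 nM or 20 nM final depending on batch activity. Next, compounds were pinned at 76 uM and ATP added at 10 uM. After 30 min at 37 °C, ADP detection reagents ran 30 min at ambient temperature.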
Of the large screens only hits and unclear results are named; the others gave an inactive call. Rows were chosen to be rich in hits. Some 10% of all compounds tested hit in one or more screens of this group. Unless noted, calls come from the whole dose curve; as a rule, active = well fitted curve in the direction sought with a large enough effect; inconclusive = small, poorly fitted or top-dose-only effect, or another doubt; inactive = no such curve, though single readings can be large; an effect the other way counts as inactive or inconclusive.

O=C(/C=C/c1ccco1)N1CCC(Cc2ccccc2)CC1	PLK1 PBD block inconclusive, G9a block 32µM, VDR inh inconclusive, Sfp PPTase inh inconclusive
COc1ccc(OC)c(NC(=O)C2CCCN2C(=O)OCc2ccccc2)c1 (stereo unspecified)	none
CCc1ccc2[nH]c(=O)c(C(c3nnnn3Cc3ccccc3)N3CCOCC3)cc2c1 (stereo unspecified)	none
COc1ccc(-c2csc(NCc3ccco3)n2)cc1	G9a block 40µM
Clc1cccc(-n2ncc3c(NCCCn4ccnc4)ncnc32)c1	none (no result: PLK1 PBD block, Mm-Cpn inhibitor, Sfp PPTase inh, CCT chaperon mod)
CC(=O)N1c2ccc(S(=O)(=O)NCC3CCC(C(=O)Nc4ncccc4C)CC3)cc2CC1C (stereo unspecified)	PLK1 PBD block 21.2µM, VDR inh inconclusive
COC(=O)C1=C(C(=O)OC)[C@@H]2N(Cc3ccccc3)c3ccccc3[C@@]23C[C@@H](C(=O)OC)N(S(=O)(=O)c2ccc(OC)cc2)C3=N1	none (no result: PLK1 PBD block, G9a block, VDR inh, Mm-Cpn inhibitor, CCT chaperon mod)
CN(C(=O)c1sc2nc(N3CCCC3)c3c(c2c1N)CC(C)(C)OC3)c1ccccc1	PLK1 PBD block inconclusive, G9a block 44.7µM, VDR inh inconclusive
C/C(=N\NS(=O)(=O)c1cccc([N+](=O)[O-])c1)c1cccnc1	PLK1 PBD block inconclusive, G9a block 32µM, Sfp PPTase inh inconclusive
CC1CCC(=O)N(CCC#N)CC1 (stereo unspecified)	G9a block 50µM
CNc1ccc(/C=C(\CCC(=O)O)c2nc3ccccc3s2)cc1[N+](=O)[O-]	G9a block inconclusive
CC(=O)Nc1ccc(Nc2ccc3c4c(cc(=O)n3C)-c3ccccc3C(=O)c24)cc1	G9a block inconclusive
O=C(N1CCCCC1)N1CCN(C(c2ccccc2)c2ccccc2)CC1	none
CC(=O)OC[C@@H]1O[C@@H](O/N=C2/C[C@@H](O)[C@@H](O)[C@@H]3[C@H]4C(=O)N(c5ccc(F)cc5F)C(=O)[C@@H]4CC[C@H]23)[C@H](OC(C)=O)[C@H](OC(C)=O)[C@@H]1OC(C)=O	none (no result: PLK1 PBD block, G9a block, VDR inh, Mm-Cpn inhibitor, CCT chaperon mod)
COC(=O)C1=C(C)NC(=O)NC1c1ccc(N2CCC(c3ccccc3)=N2)cc1 (stereo unspecified)	PLK1 PBD block 26.7µM, G9a block inconclusive, VDR inh inconclusive
COc1ccc(N2CCN(CCCNC(=O)c3c(C)nn(-c4ccc(F)cc4)c3-n3cccc3)CC2)cc1	G9a block 4.5µM (no result: PLK1 PBD block, Mm-Cpn inhibitor, Sfp PPTase inh, CCT chaperon mod)
COc1ccc(CN2CCN(C(=O)CC(C)C)CC2)cc1Br	G9a block 10µM
COC(=O)c1cccc(Nc2nn3c(=O)c4cc5c(cc4nc3s2)OCO5)c1	none (no result: PLK1 PBD block, Mm-Cpn inhibitor, Sfp PPTase inh, CCT chaperon mod)
O=C(O)CC1S/C(=N/N=C/c2ccc(-c3ccc(Cl)cc3[N+](=O)[O-])o2)NC1=O (stereo unspecified)	PLK1 PBD block 16.8µM, G9a block 14.1µM, VDR inh inconclusive, Sfp PPTase inh 39.8µM
CCCCC(=O)Nc1ccc(C(=O)OCc2cc(=O)n3ccsc3n2)cc1	none (no result: PLK1 PBD block, Mm-Cpn inhibitor, Sfp PPTase inh, CCT chaperon mod)
COc1ccc(NC(=O)/C(N=Nc2cc(S(=O)(=O)Nc3ccc(OC)cc3)ccc2OC)=C(\C)O)cc1	G9a block inconclusive
CC1(C)Oc2ccc3ccc(=O)oc3c2/C(=C/N)C1=O	none
CCc1cccc(NC(=O)CCS(=O)(=O)c2ccc(Br)cc2)c1	PLK1 PBD block 13µM, G9a block 28µM, VDR inh 79µM
CC1CCN(C(=O)COc2ccc(Nc3ccccc3)cc2)CC1	G9a block 50µM
COCC(C)NCc1ccc(OC)c(Br)c1 (stereo unspecified)	G9a block inconclusive
COc1ccccc1/C=C\C=N\n1c(-c2ccc(Cl)cc2Cl)n[nH]c1=S	G9a block 6.3µM
CCOC(=O)C1=C(C)N(c2ccc(OC)cc2)C(=O)/C1=C\c1ccc(O)c(OCC)c1	G9a block inconclusive, VDR inh inconclusive, Sfp PPTase inh 20µM
O=C1C(=O)N(Cc2cccnc2)C(c2cccc([N+](=O)[O-])c2)/C1=C(\O)c1ccc2c(c1)OCCO2 (stereo unspecified)	G9a block inconclusive
Cc1nn(C)c2c1c(C(F)(F)F)cc(=O)n2CC(=O)NCc1ccc(OC(C)C)cc1	none (no result: PLK1 PBD block, Mm-Cpn inhibitor, Sfp PPTase inh, CCT chaperon mod)
CNC(C)C#Cc1ccc2oc3cccc(OC)c3c(=O)c2c1 (stereo unspecified)	G9a block 45µM
CN(C)C(=O)CSc1ccc(S(=O)(=O)N2CCCC2)cn1	G9a block 56µM (no result: Sfp PPTase inh)
O=C(O)C1C2C=CC(O2)C1C(=O)Nc1ccc2c(c1)OCCO2 (stereo unspecified)	G9a block inconclusive (no result: PLK1 PBD block, VDR inh, CCT chaperon mod)
Cc1ccc(C(=O)NCCN2C3=NC[C@@H](Cc4ccccc4)N3C[C@H]2Cc2ccc(O)cc2)cc1Br	Sfp PPTase inh 45µM (no result: Mm-Cpn inhibitor)
O=C(/C=C/c1ccco1)N1CCN(c2ncccn2)CC1	G9a block inconclusive, Sfp PPTase inh inconclusive
COc1cccc([C@@H]2Oc3ccc(Br)cc3C(=O)[C@H]2OC(=O)Nc2cc(OC)c(OC)c(OC)c2)c1	none (no result: PLK1 PBD block, G9a block, Mm-Cpn inhibitor, CCT chaperon mod)
Cc1ccc(C(=O)CN2CCC(NC(=O)C3CCCCC3)CC2)cc1	G9a block inconclusive
C#CCN1C(=O)S/C(=C\c2ccc(-c3ccc(C(=O)O)cc3C)o2)C1=O	PLK1 PBD block inconclusive, G9a block inconclusive
CCOc1ccc(S(=O)(=O)N(C)c2ccc(OCC(=O)Nc3nc(-c4cc(OC)ccc4OC)cs3)cc2)cc1	G9a block 50µM, Mm-Cpn inhibitor inconclusive
COc1ccc(NC(=S)N(CCN(C)C)C(C)c2ccco2)cc1Cl (stereo unspecified)	PLK1 PBD block 24µM
